From PubChem BioAssay (NCATS)
Results filed as inconclusive are left out. A call without a number means that no potency is given here. A number with no mark means an inactive call. Active and inactive are the calls of the source. The call rests on the fitted dose curve; in most records, active means well fitted inhibition curve with a large enough effect; inconclusive means small, poorly fitted or top-dose-only effect; inactive means flat fitted curve, though single readings scatter.

Experiments:
[1] = qHTS profiling for inhibitors of Plasmodium falciparum proliferation (AID 504749); further: nearly all actives have a fitted effect of over 60% in size; settings: P. falciparum in erythrocytes, SYBR Green DNA, 72 h
Procedure, shortened: (§1)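 SYBR Green fluorescence (ex 485 nm, em 535 nm) reports parasite DNA after 72 h compound exposure of infected red cells at 0.3% parasitemia, 2.5% hematocrit; signal normalized to 0.29 uM artemisinin and vehicle wells.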

3D7 = experiment: as above; settings: P. falciparum in erythrocytes, SYBR Green DNA, 72 h; series mostly up to 28.7 µM
Procedure, shortened: as §1

AA1029 = experiment: as above; settings: P. falciparum in erythrocytes, SYBR Green DNA, 72 h; series mostly up to 28.7 µM
Procedure, shortened: as §1

AS120 = experiment: as above; settings: P. falciparum in erythrocytes, SYBR Green DNA, 72 h; series mostly up to 28.7 µM
Procedure, shortened: as §1

ATS189 = experiment: as above; settings: P. falciparum in erythrocytes, SYBR Green DNA, 72 h; series mostly up to 28.7 µM
Procedure, shortened: as §1

ATS95 = experiment: as above; settings: P. falciparum in erythrocytes, SYBR Green DNA, 72 h; series mostly up to 28.7 µM
Procedure, shortened: as §1

C2A = experiment: as above; settings: P. falciparum in erythrocytes, SYBR Green DNA, 72 h; series mostly up to 28.7 µM
Procedure, shortened: as §1

CP185 = experiment: as above; settings: P. falciparum in erythrocytes, SYBR Green DNA, 72 h; series mostly up to 28.7 µM
Procedure, shortened: as §1

CP191 = experiment: as above; settings: P. falciparum in erythrocytes, SYBR Green DNA, 72 h; series mostly up to 28.7 µM
Procedure, shortened: as §1

7G8 = experiment: as above; settings: P. falciparum in erythrocytes, SYBR Green DNA, 72 h; series mostly up to 28.7 µM
Procedure, shortened: as §1

[2] = at 28.7 µM (top of the series), parasite line A
[3] = at 28.7 µM (top of the series), parasite line B
Potency means the concentration at half of the fitted maximal effect.

SMILES | activity, negative = inhibition [1, 2] [%] | activity, negative = inhibition [1, 3] [%] | Potency (3D7) | Potency (AA1029) | Potency (AS120) | Potency (ATS189) | Potency (ATS95) | Potency (C2A) | Potency (CP185) | Potency (CP191) | Potency (7G8) | Potency ([1]; parasite line A) | Potency ([1]; parasite line B) | activity, negative = inhibition ([1]; at 12.8 µM (top of the series), parasite line A) [%] | activity, negative = inhibition ([1]; at 12.8 µM (top of the series), parasite line B) [%]
O=C1CN(O)C(c2ccccc2)=c2cc(Cl)ccc2=N1 | 7.13 | 1.2 | inactive | inactive | inactive | inactive | inactive | inactive | inactive | inactive | – | – | – | – | –
CCN(CC)C(=O)/C(Cl)=C(\C)OP(=O)(OC)OC | -6.34 | 3.3 | inactive | inactive | inactive | inactive | inactive | inactive | inactive | inactive | – | – | – | – | –
c1ccc2sc(SNC3CCCCC3)nc2c1 | 7.11 | 2.42 | inactive | inactive | inactive | inactive | inactive | inactive | inactive | inactive | – | – | – | – | –
CCC1(c2ccccc2)C(=O)NC(=O)N(C)C1=O (configuration not stated) | 3.95 | 7.56 | inactive | inactive | inactive | – | inactive | inactive | inactive | – | 8.91 µM (active) | – | – | – | –
CCCC(=O)OC(C(Cl)(Cl)Cl)P(=O)(OC)OC (configuration not stated) | -16.7 | -35.8 | – | inactive | inactive | inactive | – | inactive | inactive | inactive | – | – | – | – | –
[Cl-].[Cl-].[Hg+2] | – | – | 12.6 µM (active) | – | – | – | – | – | – | inactive | 11.2 µM (active) | 7.94 µM (active) | 8.91 µM (active) | – | –
Clc1ccccc1Cl | 6.5 | – | inactive | inactive | inactive | inactive | inactive | inactive | inactive | inactive | inactive | – | – | – | –
O=c1c2ccccc2[se]n1-c1ccccc1 | – | – | – | inactive | – | – | inactive | inactive | – | – | 8.91 µM (active) | – | – | – | –
CC(N)Cc1ccc(O)cc1 (configuration not stated) | -0.875 | 1.76 | inactive | inactive | inactive | inactive | inactive | inactive | inactive | inactive | inactive | – | – | – | –
c1ccc2cc(CC3=NCCN3)ccc2c1 | 3.45 | -0.535 | inactive | inactive | inactive | inactive | inactive | inactive | inactive | inactive | – | – | – | – | –
O=Cc1ccco1 | -15.5 | 9.74 | inactive | inactive | – | inactive | inactive | inactive | inactive | inactive | inactive | – | – | – | –
F/C(COc1ccc2c(c1)[nH]c1ccccc12)=C1/CN2CCC1CC2 | – | – | – | 10 µM (active) | 4.47 µM (active) | – | 11.2 µM (active) | – | – | 11.2 µM (active) | 5.01 µM (active) | – | 10 µM (active) | – | –
O=C1CN=C(c2ccccc2)c2cc(Cl)ccc2N1CC1CC1 | -5.97 | -9.8 | – | inactive | – | inactive | inactive | inactive | inactive | inactive | – | – | – | – | –
O=C(NC(=O)c1c(F)cccc1F)Nc1ccc(Cl)c(Oc2ncc(C(F)(F)F)cc2Cl)c1 | 9.79 | -1.85 | inactive | inactive | inactive | inactive | inactive | inactive | inactive | inactive | – | – | – | – | –
CCC1(C)CC(=O)NC(=O)C1 | – | – | inactive | inactive | inactive | inactive | – | inactive | inactive | inactive | inactive | – | – | 7.23 | 5.64
O=C1C2CC=CCC2C(=O)N1SC(Cl)(Cl)Cl (configuration not stated) | -6.95 | 5.29 | inactive | inactive | inactive | inactive | inactive | inactive | inactive | inactive | – | – | – | – | –
CC12NC(Cc3ccccc31)c1ccccc12 (configuration not stated) | -7.25 | 6.66 | inactive | 11.2 µM (active) | – | – | – | inactive | – | – | – | – | – | – | –
OC(c1ccccc1)(c1ccccc1)C1CN2CCC1CC2 (configuration not stated) | 2.79 | -0.359 | inactive | – | inactive | inactive | inactive | inactive | inactive | – | – | – | – | – | –
CC1CCC(C(C)C)C(OC(=O)c2ccccc2N)C1 (configuration not stated) | -17.5 | -19.4 | inactive | inactive | inactive | – | – | inactive | inactive | inactive | – | – | – | – | –
